# hDAT+cocaine: modulates human dopamine transporter uptake under cocaine; LLC-PK1 hDAT cells, [14C]-dopamine uptake with cocaine IC80; actives deviate in either direction; Q01959; hit rate 1.3% among 110,000; B-score at 10 µM;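 active means Z score or B-score, a plate-position-corrected score, falls beyond the plate's 99.7% confidence bounds, in either direction; inactive means both scores lie inside the 99.7% bounds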;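 further: scored against the spread of the other compound wells on the same plate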
# CYP2C19 inh: human CYP2C19 inhibition | hit rate 21% among 96,000 | CYP2C19 Supersomes, luciferin-H EGE luminescence, 30 min | inhibition, % at 5 µM;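 active means CYP2C19 inhibition above a set limit at 5 µM in the primary screen, cut at about 50% in these data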;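 further: plate controls were negative control wells for no effect and 2.5 mM tranylcypromine positive control for full effect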
# D1 mod: allosteric modulators of human D1 dopamine receptor. HEK293 D1, CRE-luciferase, dopamine EC30 potentiation; actives deviate in either direction. hit rate 5.9% among 58,000. P21728. B-score at 10 µM;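 active means luminescence count or its row- and column-corrected plate score outside the 99.7% band of the plate's sample wells, on either side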
# Target sequence (P21728 whole entry, looked up): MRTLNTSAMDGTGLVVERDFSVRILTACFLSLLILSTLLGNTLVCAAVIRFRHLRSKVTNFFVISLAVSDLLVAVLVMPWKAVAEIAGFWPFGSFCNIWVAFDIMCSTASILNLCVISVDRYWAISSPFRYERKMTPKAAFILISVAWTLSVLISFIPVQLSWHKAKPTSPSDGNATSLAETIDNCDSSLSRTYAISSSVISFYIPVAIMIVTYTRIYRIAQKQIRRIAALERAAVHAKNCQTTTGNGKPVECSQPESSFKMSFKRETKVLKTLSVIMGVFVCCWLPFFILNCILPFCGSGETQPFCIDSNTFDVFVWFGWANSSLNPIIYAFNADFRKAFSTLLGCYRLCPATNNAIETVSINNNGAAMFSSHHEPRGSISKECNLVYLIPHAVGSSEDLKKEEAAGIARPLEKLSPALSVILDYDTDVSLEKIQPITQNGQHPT
# CYP2C19 activ: activators of human cytochrome P450 2C19 | recombinant CYP2C19, luciferin-H EGE luminescence; stronger effect = higher value; 0 = fully inhibited enzyme, 1 = untreated enzyme | AID 1025 | activation factor at 5 µM | 96,000 tested, under 10 active;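 active means activation factor of at least 2 at 5 µM in the primary screen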;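 further: 0 = wells with 2.5 mM tranylcypromine and 1 = vehicle-only wells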
# CYP2C9 inh: human CYP2C9 inhibition. CYP2C9 Supersomes, luciferin-H conversion, luminescence. inhibition, % at 5 µM. hit rate 20% among 96,000. AID 777;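 active means blocking of liver enzyme CYP2C9 beyond about 50% at 5 µM, limit read from the data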
# CYP2C9 activ: activators of human CYP2C9; P11712; recombinant CYP2C9, luciferin-H conversion, luminescence; stronger effect = higher value; factor 1 = untreated enzyme, 0 = blocked; activation factor at 5 µM; hit rate 1.4% among 96,000;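 active means activation factor of 2 or more for CYP2C9 at a 5 µM dose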;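 further: 0 = sulfaphenazole-blocked wells and 1 = vehicle-only wells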
# * hit, by the source's call; . = not tested or not shown. The list is not random: actives were taken first. Their share in the collection is about 28%.
SMILES,hDAT+cocaine,CYP2C19 inh,D1 mod,CYP2C19 activ,CYP2C9 inh,CYP2C9 activ
Cn1nnnc1SCCNCC#Cc1ccccc1,-0.138,85.3*,2.24,0.1,26.0,0.7
CCS(=O)(=O)N1Cc2ccccc2CC1C(=O)N1CCN(c2cccc(C)c2C)CC1 (stereo not drawn),-0.0357,63.8*,-0.0307,0.4,58.4*,0.4
CCn1c(N2CCN(CC(=O)c3ccc(OC)cc3)CC2)nc2ccccc21,-7.62*,34.0,-0.795,0.7,3.5,1
Cc1cc(F)ccc1S(=O)(=O)Nc1ccccc1C(=O)Nc1ccc2[nH]c(=O)[nH]c2c1,.,9.0,.,0.9,80.7*,0.2
O/N=C1/CCCSc2ccccc21,-0.448,-7.8,-0.499,1.1,-2.2,1
CCn1nnnc1-c1ccc(OC)c(S(=O)(=O)Nc2ccc(C)c(C)c2)c1,.,48.7,.,0.5,62.1*,0.4
CCOC(=O)C1=C(C)Nc2nc(SCC)[nH]c(=O)c2C1c1ccncc1 (stereo not drawn),1.41,83.8*,.,0.2,63.5*,0.4
COc1cc(OC)c(NC(=O)c2ccoc2C)cc1Cl,0.0359,32.2,-0.541,0.7,-1.9,1
Cc1cc(C)c(S(=O)(=O)c2c(C)cccc2C)c(OCC(C)C)n1,-0.315,83.8*,.,0.2,91.0*,0.1
Cc1ccc(C(=O)N2c3ccc(F)cc3CCC2C)o1 (stereo not drawn),-1.5,53.3*,0.0551,0.5,27.0,0.7
N=c1c2c(ncn1CCN1CCOCC1)Oc1ccc3ccccc3c1C2c1ccccc1 (stereo not drawn),0.0352,37.7,.,0.6,7.5,0.9
O=C(NCCCN1CCCC1=O)c1cccs1,.,11.7,-0.363,0.9,-2.3,1
C#CCN(C)Cc1ccccc1,-0.176,.,0.938,.,.,.
O=C(CCc1ccccc1)Nc1cccc(NC(=O)CCc2ccccc2)c1,0.577,45.4,.,0.5,88.1*,0.1
COc1ccccc1-c1c(C#N)c(SCC(=O)N2CCCC2)nc(C)c1C(N)=O,-0.413,-7.1,.,1.1,2.0,1
CC1CCC(Nc2nnnn2-c2ccccc2)CC1 (stereo not drawn),0.374,-7.1,.,1.1,-11.4,1.1
Cc1ccc(S(=O)(=O)N(CCCN2CCCC2=O)Cc2cc3c(C)ccc(C)c3[nH]c2=O)cc1,1.31,10.9,.,0.9,62.8*,0.4
COCCn1c(SCC(=O)Nc2sc(C)c(C)c2C#N)nnc1C(C)C,1.13,80.1*,0.664,0.2,92.0*,0.1
COc1nc(-c2ccccc2)ccc1-c1noc(C)n1,-0.739,41.8,1.2,0.6,13.7,0.9
Cc1cccc(-n2c(Cc3cc(=O)[nH]c(=O)[nH]3)nnc2SCC(=O)NCC2CCCO2)c1 (stereo not drawn),0.163,-6.7,-0.205,1.1,-6.5,1.1
Cc1cc(=O)[nH]c(SCCCOc2ccccc2Cl)n1,-1.43,45.3,.,0.5,29.1,0.7
COCC(=O)Oc1c(S(=O)(=O)c2ccc(C)cc2)c(C)nn1-c1ccccc1,-1.21,-3.7,0.358,1,80.6*,0.2
CCN(CC)CCCNc1oc(-c2ccc(OC)c(OC)c2)nc1C#N,-0.353,9.0,-0.0176,0.9,-6.8,1.1
Cc1cc(C(=O)CSc2nnnn2C)c(C)n1CCc1ccc(F)cc1,-0.978,65.1*,.,0.3,14.6,0.9
CC(C)NC(=O)C1CCCN(S(=O)(=O)c2cccs2)C1 (stereo not drawn),-0.0364,58.0*,0.267,0.4,1.7,1
SMILES,hDAT+cocaine,CYP2C19 inh,D1 mod,CYP2C19 activ,CYP2C9 inh,CYP2C9 activ
O=C(NCCN1CCOCC1)Nc1ccccc1,.,2.5,.,1,13.7,0.9
CC1CCc2cc(F)ccc2N1C(=O)c1ccc2c(c1)OCO2 (stereo not drawn),-0.617,62.2*,-0.289,0.4,25.5,0.7
COc1ccccc1NC(=O)c1ccc(S(=O)(=O)N2CCCC2)cc1,1.64,4.6,-0.0484,1,23.5,0.8
Cc1nc(-c2cccc(NS(=O)(=O)c3ccc4ccccc4c3)c2)cs1,0.346,32.3,.,0.7,-59.3,1.6
COc1ccc(NS(=O)(=O)c2cc(C)ccc2OC)cc1OC,-0.362,82.5*,0.0799,0.2,41.0,0.6
COC(=O)C[C@H]1c2cc(C(F)(F)F)ccc2S(=O)(=O)N1Cc1ccccc1OC,0.344,.,.,.,.,.
